From PubChem BioAssay (NCATS)
Values without a mark were called inactive. Records with an inconclusive call do not appear. Calls of active or inactive are those of the source. Unless noted, the call rests on the fitted dose curve; in most records, active means well fitted curve in either direction with a large enough effect (not every such curve was filed as active); inconclusive means small, poorly fitted or top-dose-only effect, or another doubt; inactive means flat fitted curve, though single readings scatter.

Columns and labels:
[1] = biological target: Lysosomal acid glucosylceramidase (Homo sapiens) (UniProt P04062); test: Glucocerebrosidase-p2 (AID 348; in the data active means potency below about 10 µM; further: potency means the concentration at half of the fitted maximal effect); settings: purified GBA, blue fluorogenic substrate, 40 min
In short: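 Compounds titrated from 0.6 nM upwards against 0.2 nM enzyme in pH 5.9 citric acid/KH2PO4, taurocholate, tween-20; blue fluorogenic substrate 80 uM, 40 min room temperature, stopped and read Ex 365/Em 440 for AC50.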

[2] = AP1 Signaling Pathway (AID 357); settings: ME-180 AP-1-bla reporter, EGF-induced, beta-lactamase ratio, 5 h; at 7.69 µM (top of the series) unless noted;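 further: ME-180 reporter cells stimulated with EGF at its EC50 level; on the % scale 0 is the no-effect control and ±100 the full control effect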
In short: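 Beta-lactamase reporter under AP-1 response element, ME-180 background. Stimulus: EC50 EGF. Compound exposure 5 h, 37 °C. Detection: CCF4, 2.5 h RT, 460/530 nm. Values: AC50 from titration.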

[3] = biological target: Cytochrome P450 1A2 (Homo sapiens) (UniProt P05177); test: p450-cyp1a2 (AID 410; calls by dose curve; further: potency means the concentration at half of the fitted maximal effect;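 on activity change, negative = inhibition: -100% = full effect of reference inhibitor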); settings: recombinant CYP1A2, luciferin-ME demethylation, luminescence; series mostly up to 11.4 µM
In short: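 20nM CYP1A2 with 100uM Luciferin-ME (at Km) in 100mM KPO4; compound preincubated 10 min, NADPH regeneration added, 60 min at room temperature. Luciferin quantified by luminescence after detection reagent; normalized to 57 uM furafylline.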

[4] = NFAT Signaling Pathway (AID 444); settings: Jurkat NFAT-bla M1, carbachol, beta-lactamase ratio, 5 h; at 7.69 µM (top of the series) unless noted;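 further: carbachol stimulus at about its EC50 of 1 µM final; on the % scale 0 is the no-effect control and ±100 the full control effect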
In short: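 Read-out: CCF4 FRET ratio (460 nm/530 nm) after 1 h RT dye loading, used for %activity and AC50 from titration series. Cells: Jurkat NFAT-β-lactamase/M1 line, treated with compound plus 1 uM carbachol for 5 h, 37 °C.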

[5] = Stat Signaling Pathway (AID 446); settings: ME-180 SIE beta-lactamase reporter, IL-6 stimulated, 5 h; at 7.69 µM (top of the series) unless noted;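 further: ME-180 cervical cancer cells given 40 pM IL-6 alongside compound; SIE-controlled beta-lactamase reporter measured as 460/530 nm FRET emission ratio; on the % scale 0 is the no-effect control and ±100 the full control effect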
In short: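 ME-180 SIE-bla cells; overnight plating; cpd + IL-6 40 pM, 5 h, 37 C; LiveBLAzer 2.5 h RT; 460/530 nm emission ratio. Normalized to 300 pM IL-6 and 125 nM JAK inhibitor controls.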

[6] = biological target: Glucocorticoid receptor (Homo sapiens) (UniProt P04150); test: GR-GFP Redistribution (AID 450;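 active means compounds whose dose series gives a full or clear partial fitted curve of increased nuclear translocation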; further: potency means the concentration at half of the fitted maximal effect); settings: U2OS GR-GFP nuclear translocation, laser cytometry, 2 h
[7] = biological target: Glucocorticoid receptor (Homo sapiens) (UniProt P04150); test: GR-EFC Redistribution (AID 451; calls by dose curve; further: potency means the concentration at half of the fitted maximal effect); settings: CHO-K1 GR-EFC translocation, beta-gal luminescence, 2 h
In short: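 Translocation of GR-ED fusion to nuclear EA restores b-gal, read by luminescence after 1 h room-temperature detection. Engineered CHO-K1 biosensor cells, 1,000/well, exposed 2 h at 37 C to titrations up to 46 uM final.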

[8] = biological target: Mitogen-activated protein kinase 10 (Mus musculus) (UniProt Q61831); test: JNK3 AlphaScreen Assay (AID 530); settings: JNK3 lysate, c-Jun phosphorylation; series mostly up to 11.4 µM;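 further: kinase came from lysate of stimulated human HepG2 cells; signal reports phosphorylation of biotinylated GST-cJun 1-79 at Ser73 with 10 µM ATP; on the % scale 0 is the no-effect control and ±100 the full control effect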
In short: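 Compound titrations were preincubated 15 minutes at room temperature with substrate, antibody and pre-activated JNK3-containing HepG2 lysate. Reactions were started with 10 uM ATP and stopped with EDTA-containing bead buffer for AlphaScreen detection.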

[9] = biological target: 3',5'-cyclic-AMP phosphodiesterase 4B (Homo sapiens) (UniProt Q07343); test: qHTS Assay for Inhibitors of PDE-IV (AID 607; active means well fitted activation curve with a large enough effect in the main read-out, with a control signal flat, not every such curve was filed as active; further: % of control where 0% means no effect); settings: HEK293 ACTOne CNG channel cells, membrane potential fluorescence; series mostly up to 22.9 µM
In short: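 ACTOne HEK293 cells carry a modified cAMP-gated CNG channel and express endogenous PDE4; plated 1000 cells/well, compounds up to 22.9 uM final. Membrane-potential dye fluorescence (ex 535/em 590) was read; parental cells received 10 uM forskolin + 100 uM RO 20-1724.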

[10] = qHTS Assay for Identification of Small Molecule Agonists for Hypoxia Response Element Signaling Pathway (AID 914; active means well fitted activation curve with a large enough effect in the signal ratio, with a control signal flat, not every such curve was filed as active; the % refers to the signal ratio; further: % of control where 0% means no effect); settings: ME-180 (cervical carcinoma) HRE-bla reporter, beta-lactamase ratio, CoCl2, 17 h; activation: hits give high values
In short: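 Compounds in a titration series were added to ME-180 reporter cells alongside an EC50 level of CoCl2. After 17 hours, beta-lactamase activity was read as the 460nm/530nm emission ratio of CCF4, giving AC50 values.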

[11] = biological target: Cytochrome P450 3A4 (Homo sapiens) (UniProt P08684); test: qHTS Assay for Activators of Cytochrome P450 3A4 (AID 885; active means well fitted curve in the direction sought with a large enough effect; an effect the other way counts as inactive or inconclusive; further: nearly all actives have a fitted effect of over 65% in size); settings: recombinant CYP3A4, Luciferin-PPXE luminescence, 60 min; series mostly up to 11.4 µM
In short: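 20nM CYP3A4 + 25uM Luciferin-PPXE (=KM), 200mM KPO4; cpd 10 min RT; NADPH regen, 60 min RT; stop w/ detection buffer, 20 min; luminescence. Normalized to 57 uM ketoconazole.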

[12] = biological target: Cytochrome P450 2C9 (Homo sapiens) (UniProt P11712); test: qHTS Assay for Inhibitors and Substrates of Cytochrome P450 2C9 (AID 883; active means well fitted curve in the direction sought with a large enough effect; an effect the other way counts as inactive or inconclusive; further: potency means the concentration at half of the fitted maximal effect; nearly all actives have a fitted effect of over 60% in size); settings: recombinant CYP2C9, luciferin-H luminescence, 60 min; series mostly up to 11.4 µM
In short: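 Luminescent read-out of deoxyluciferin hydroxylation, normalized to 57uM sulphaphenazole (AC100). Reaction: 10nM enzyme, 100uM Luciferin-H (equal to KM), 25mM KPO4, 10 min compound preincubation, then 60 min with NADPH regeneration, both at 37C.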

[13] = biological target: Cytochrome P450 3A4 (Homo sapiens) (UniProt P08684); test: qHTS Assay for Inhibitors and Substrates of Cytochrome P450 3A4 (AID 884; active means well fitted curve in the direction sought with a large enough effect; an effect the other way counts as inactive or inconclusive; further: potency means the concentration at half of the fitted maximal effect; nearly all actives have a fitted effect of over 50% in size); settings: recombinant CYP3A4, Luciferin-PPXE luminescence; series mostly up to 57.1 µM
In short: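 20 nM human CYP3A4 with 25 uM Luciferin-PPXE (at KM) in 200 mM KPO4, preincubated 10 min with compound; NADPH regeneration started a 60 min RT reaction. Luciferin detected by luminescence, normalized to 57 uM ketoconazole as full inhibition.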

[14] = biological target: Cytochrome P450 2C19 (Homo sapiens) (UniProt P33261); test: qHTS Assay for Inhibitors and Substrates of Cytochrome P450 2C19 (AID 899; active means well fitted curve in the direction sought with a large enough effect; an effect the other way counts as inactive or inconclusive; further: potency means the concentration at half of the fitted maximal effect; nearly all actives have a fitted effect of over 60% in size); settings: recombinant CYP2C19, luciferin-H EGE luminescence; series mostly up to 11.4 µM
In short: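 Luminescence readout of luciferin formed from 10uM Luciferin-H EGE (KM level) by 5 nM CYP2C19 in 50mM KPO4. 60 min NADPH-driven reaction at 37C after 10 min compound preincubation; data scaled to 57uM ketoconazole inhibition.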

Sequence of Lysosomal acid glucosylceramidase (Homo sapiens) (P04062 whole entry, looked up): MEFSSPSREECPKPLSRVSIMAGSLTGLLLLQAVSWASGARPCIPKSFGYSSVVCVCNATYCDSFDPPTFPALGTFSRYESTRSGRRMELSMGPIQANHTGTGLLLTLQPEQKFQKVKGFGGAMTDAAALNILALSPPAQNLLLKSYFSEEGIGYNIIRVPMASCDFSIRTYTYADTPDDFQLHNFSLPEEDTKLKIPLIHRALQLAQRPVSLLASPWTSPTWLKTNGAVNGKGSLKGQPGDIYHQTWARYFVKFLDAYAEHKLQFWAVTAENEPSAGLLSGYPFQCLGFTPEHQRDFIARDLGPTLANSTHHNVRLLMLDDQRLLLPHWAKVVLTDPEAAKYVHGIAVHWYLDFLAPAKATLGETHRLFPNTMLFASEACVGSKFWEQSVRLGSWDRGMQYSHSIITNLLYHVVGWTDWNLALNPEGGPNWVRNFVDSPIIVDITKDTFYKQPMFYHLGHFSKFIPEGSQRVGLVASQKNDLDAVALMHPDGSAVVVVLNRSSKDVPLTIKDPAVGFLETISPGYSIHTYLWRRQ
Sequence of Cytochrome P450 1A2 (Homo sapiens) (P05177 whole entry, looked up): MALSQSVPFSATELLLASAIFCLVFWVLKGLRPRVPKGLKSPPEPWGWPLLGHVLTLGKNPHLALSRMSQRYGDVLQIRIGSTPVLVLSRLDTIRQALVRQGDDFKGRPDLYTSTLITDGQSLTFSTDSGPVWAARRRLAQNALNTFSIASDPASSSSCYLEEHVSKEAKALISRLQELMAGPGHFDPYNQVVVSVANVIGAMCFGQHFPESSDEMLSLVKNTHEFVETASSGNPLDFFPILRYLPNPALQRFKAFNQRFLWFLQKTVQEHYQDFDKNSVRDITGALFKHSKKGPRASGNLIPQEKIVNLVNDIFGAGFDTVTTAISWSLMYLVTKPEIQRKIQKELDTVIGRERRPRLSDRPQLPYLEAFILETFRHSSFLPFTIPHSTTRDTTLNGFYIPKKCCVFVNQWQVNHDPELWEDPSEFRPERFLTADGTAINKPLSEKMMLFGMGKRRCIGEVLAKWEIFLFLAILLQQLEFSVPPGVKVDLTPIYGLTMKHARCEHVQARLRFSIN
Sequence of Cytochrome P450 3A4 (Homo sapiens) (P08684 whole entry, looked up): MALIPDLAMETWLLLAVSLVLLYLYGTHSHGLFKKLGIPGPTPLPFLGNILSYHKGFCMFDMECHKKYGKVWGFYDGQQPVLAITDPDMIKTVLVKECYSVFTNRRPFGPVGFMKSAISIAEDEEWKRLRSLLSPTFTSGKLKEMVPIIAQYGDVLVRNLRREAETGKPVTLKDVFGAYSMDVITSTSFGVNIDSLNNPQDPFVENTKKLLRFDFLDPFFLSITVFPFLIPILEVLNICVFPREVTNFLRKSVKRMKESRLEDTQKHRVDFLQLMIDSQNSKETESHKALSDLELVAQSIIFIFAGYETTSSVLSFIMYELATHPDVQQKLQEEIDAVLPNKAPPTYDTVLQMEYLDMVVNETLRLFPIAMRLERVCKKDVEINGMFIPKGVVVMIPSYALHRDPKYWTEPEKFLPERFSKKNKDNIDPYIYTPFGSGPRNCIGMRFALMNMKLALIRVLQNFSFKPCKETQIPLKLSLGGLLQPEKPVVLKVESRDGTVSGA
Sequence of Glucocorticoid receptor (Homo sapiens) (P04150 whole entry, looked up, the tested form may be a part): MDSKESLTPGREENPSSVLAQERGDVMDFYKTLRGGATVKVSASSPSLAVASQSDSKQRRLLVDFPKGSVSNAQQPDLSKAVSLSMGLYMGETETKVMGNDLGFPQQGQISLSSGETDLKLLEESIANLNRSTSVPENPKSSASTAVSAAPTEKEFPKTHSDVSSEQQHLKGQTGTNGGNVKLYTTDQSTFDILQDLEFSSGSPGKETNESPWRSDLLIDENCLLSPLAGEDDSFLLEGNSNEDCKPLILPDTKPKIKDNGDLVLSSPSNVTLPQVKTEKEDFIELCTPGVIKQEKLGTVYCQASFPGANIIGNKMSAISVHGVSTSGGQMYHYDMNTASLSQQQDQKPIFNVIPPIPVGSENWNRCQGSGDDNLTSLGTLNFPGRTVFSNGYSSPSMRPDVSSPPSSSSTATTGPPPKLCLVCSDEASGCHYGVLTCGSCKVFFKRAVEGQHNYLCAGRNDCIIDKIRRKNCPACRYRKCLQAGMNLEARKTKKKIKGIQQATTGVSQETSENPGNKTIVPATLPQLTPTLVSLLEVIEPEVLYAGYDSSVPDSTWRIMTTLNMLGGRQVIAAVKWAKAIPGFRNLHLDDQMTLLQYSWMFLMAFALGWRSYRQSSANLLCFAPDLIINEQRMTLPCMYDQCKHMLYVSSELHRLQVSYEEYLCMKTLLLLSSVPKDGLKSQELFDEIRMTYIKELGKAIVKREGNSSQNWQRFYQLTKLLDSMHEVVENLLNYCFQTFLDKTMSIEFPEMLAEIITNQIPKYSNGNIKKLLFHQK
Sequence of 3',5'-cyclic-AMP phosphodiesterase 4B (Homo sapiens) (Q07343 whole entry, looked up): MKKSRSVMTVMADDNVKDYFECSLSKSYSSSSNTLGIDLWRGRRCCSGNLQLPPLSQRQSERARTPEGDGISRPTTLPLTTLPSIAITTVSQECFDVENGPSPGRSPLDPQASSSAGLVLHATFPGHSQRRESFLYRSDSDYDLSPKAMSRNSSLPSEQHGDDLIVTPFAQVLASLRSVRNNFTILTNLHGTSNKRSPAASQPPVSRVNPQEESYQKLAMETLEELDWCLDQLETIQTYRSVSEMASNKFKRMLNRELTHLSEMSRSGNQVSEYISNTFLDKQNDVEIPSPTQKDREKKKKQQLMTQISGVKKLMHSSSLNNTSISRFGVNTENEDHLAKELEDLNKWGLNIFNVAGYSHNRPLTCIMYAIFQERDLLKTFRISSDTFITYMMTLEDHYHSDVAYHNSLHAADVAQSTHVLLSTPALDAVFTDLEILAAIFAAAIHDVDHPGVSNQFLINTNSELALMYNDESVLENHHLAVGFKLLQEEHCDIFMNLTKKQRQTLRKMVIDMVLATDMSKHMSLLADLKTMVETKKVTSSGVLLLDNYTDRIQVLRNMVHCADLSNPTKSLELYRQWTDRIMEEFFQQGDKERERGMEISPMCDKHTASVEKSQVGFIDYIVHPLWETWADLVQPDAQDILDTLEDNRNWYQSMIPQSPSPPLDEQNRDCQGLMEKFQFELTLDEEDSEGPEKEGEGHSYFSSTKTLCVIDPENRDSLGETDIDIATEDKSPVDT
Sequence of Cytochrome P450 2C19 (Homo sapiens) (P33261 whole entry, looked up): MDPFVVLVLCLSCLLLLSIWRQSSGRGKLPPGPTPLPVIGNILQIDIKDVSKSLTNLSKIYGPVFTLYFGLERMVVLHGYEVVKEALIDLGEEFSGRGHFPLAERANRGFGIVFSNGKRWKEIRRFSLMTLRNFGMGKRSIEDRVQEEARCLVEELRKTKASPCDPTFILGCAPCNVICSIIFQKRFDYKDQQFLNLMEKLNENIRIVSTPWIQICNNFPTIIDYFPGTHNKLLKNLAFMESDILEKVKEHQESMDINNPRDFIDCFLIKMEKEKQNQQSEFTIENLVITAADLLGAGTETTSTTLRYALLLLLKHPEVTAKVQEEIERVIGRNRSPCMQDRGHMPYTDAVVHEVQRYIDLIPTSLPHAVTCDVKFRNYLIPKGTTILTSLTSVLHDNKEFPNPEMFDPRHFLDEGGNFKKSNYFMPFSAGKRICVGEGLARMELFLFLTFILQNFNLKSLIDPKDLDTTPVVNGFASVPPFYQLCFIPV
Sequence of Cytochrome P450 2C9 (Homo sapiens) (P11712 whole entry, looked up): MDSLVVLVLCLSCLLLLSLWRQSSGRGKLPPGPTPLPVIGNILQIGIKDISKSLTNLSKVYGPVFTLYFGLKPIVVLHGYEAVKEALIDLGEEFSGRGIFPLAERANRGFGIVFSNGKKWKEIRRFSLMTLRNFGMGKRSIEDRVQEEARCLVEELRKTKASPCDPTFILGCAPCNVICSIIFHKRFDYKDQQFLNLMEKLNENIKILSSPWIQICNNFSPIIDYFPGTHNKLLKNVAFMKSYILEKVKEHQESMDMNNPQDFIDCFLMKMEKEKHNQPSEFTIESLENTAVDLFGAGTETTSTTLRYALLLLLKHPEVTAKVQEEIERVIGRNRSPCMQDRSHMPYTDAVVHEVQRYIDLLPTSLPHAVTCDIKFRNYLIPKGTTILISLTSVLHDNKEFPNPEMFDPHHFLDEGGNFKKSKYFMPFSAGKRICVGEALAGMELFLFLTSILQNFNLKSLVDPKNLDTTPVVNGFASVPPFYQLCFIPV

Row | SMILES | Potency [1] [µM] | activity change, negative = inhibition [2] [%] | Potency [3] | activity change, negative = inhibition [4] [%] | activity, negative = inhibition [5] [%] | Potency [6] [µM] | Potency [7] [µM] | Potency [8] | Potency [9] | activation [10] [%] | Potency [11] | activity change, negative = inhibition [3] | Potency [12] | Potency [13] | Potency [14]
1 | O=S(=O)(c1ccccc1)N1CN2CN(C1)CN(S(=O)(=O)c1ccccc1)C2 | > 11.4 | -16.9 | inactive | -4.88 | -0.275 | > 46 | > 9.22 | inactive | inactive | -1.12 |  |  |  |  | 
2 | CC(C)(C)CC(C)(C)c1cc(O)c(O)c(CN2CCCCC2)c1 | > 11.4 | 0.737 | inactive | -28.7 | 3.86 | > 46 | > 9.22 | inactive |  |  | inactive |  |  |  | 
3 | NS(=O)(=O)c1ccc(N=C2C(=O)Nc3ccccc32)cc1 | > 11.4 | -4.71 |  | 4.31 | 4.23 | > 46 | > 9.22 | inactive | inactive | -6.17 |  | -12.7% [at 2.29 µM] |  |  | 
4 | COc1ccccc1CCn1c(=O)c(-c2ccccc2)nc2cncnc21 | > 11.4 | -5.11 | 1 µM (active) | -9.96 | -0.776 | > 9.22 | > 46 | inactive |  |  | inactive |  | 5.01 µM (active) | 3.98 µM (active) | 0.631 µM (active)
5 | NCC[C@H](N)C(=O)O | > 11.4 | -2.63 |  | 8.74 | -3.44 | > 46 | > 9.22 | inactive | inactive | -6.29 |  | -8.9% [at 2.29 µM] |  |  | 
6 | O=C(Cn1ccc(=O)[nH]c1=O)Nc1ccc(C(=O)O)c(O)c1 | > 11.4 | 13.2 |  | 18.3 | 2.74 | > 46 | > 9.22 | inactive | inactive | 6.06 |  | -16.5% [at 2.29 µM] |  |  | 
7 | N[C@@H](Cc1c[nH]c2ccc([N+](=O)[O-])cc12)C(=O)O | > 11.4 | -1.05 | inactive | -4.18 | 3.4 | > 46 | > 9.22 | inactive | inactive | -2.55 |  |  |  |  | 
8 | CCOC(=O)C(C)(C)[C@H](O)C(C)C | > 11.4 | -4.38 | inactive | 6.94 | -3.53 | > 46 | > 9.22 | inactive | inactive | 11.4 |  |  |  |  | 
9 | COc1ccc(-n2c(=O)c(C)nc3cnc(Oc4cccc(Cl)c4)nc32)cc1 | > 11.4 | -20.7 | 7.94 µM (active) | -1.69 | -10.9 | > 9.22 | > 46 | inactive |  |  | inactive |  |  |  | 
10 | CC(=O)O[C@]1(C)N=NC2(CCCCC2)O1 | > 11.4 | 0.791 | inactive | 3.95 | 16.1 | > 46 | > 9.22 | inactive | inactive | 14.3 |  |  |  |  | 
11 | N=C(N)[C@H](N=Nc1ccccc1)C(N)=O | > 11.4 | 20.5 | 0.794 µM (active) | 1.62 | 1.3 | > 46 | > 9.22 | inactive | inactive | 1 |  |  |  |  | 
12 | NC(=O)Nc1n[nH]c(-c2ccccc2)n1 | > 11.4 | 4.22 | 3.16 µM (active) | -3.57 | 2.91 | > 46 | > 9.22 | inactive | inactive | 12.6 |  |  |  |  | 
13 | OCCCSCCO | > 11.4 | 5.52 |  | 7.44 | -0.432 | > 46 | > 9.22 | inactive | inactive | 7.65 |  | -19.1% [at 2.29 µM] |  |  | 
14 | O=C(O)[C@H]([C@H]1NCCS1)N1Cc2ccccc2C1 | > 11.4 | 11 |  | 5.16 | 2.46 | > 46 | > 9.22 | inactive | inactive | 13.9 |  | -13.4% [at 2.29 µM] |  |  | 
